# Assay results taken from PubChem BioAssay AID624037 (The Scripps Research Institute Molecular Screening Center, 2012).
# Hit rate of the full screen: of about 360,000 compounds, about 700 (0.19%) were called active. This is one part of a sample in which actives are shown more often than they occur.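 How the source made its calls: active means activation above the run's mean over test compounds plus 3 SD (cut at about 23% in these data); inactive means the rest.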
# Target: Muscarinic acetylcholine receptor M5 (Homo sapiens) (UniProt P08912)
# Assay: human M5 muscarinic receptor agonists, primary screen, CHO-K1 cells, Fluo-8 calcium fluorescence (AID 624037);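 further: signal is peak over basal fluorescence ratio across the kinetic read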
# Settings: CHO-K1 hM5 cells, at 3 µM, hits give high values, 0% DMSO wells, 100% maximal acetylcholine response
# Chain of Muscarinic acetylcholine receptor M5 (Homo sapiens) (P08912 whole entry, looked up): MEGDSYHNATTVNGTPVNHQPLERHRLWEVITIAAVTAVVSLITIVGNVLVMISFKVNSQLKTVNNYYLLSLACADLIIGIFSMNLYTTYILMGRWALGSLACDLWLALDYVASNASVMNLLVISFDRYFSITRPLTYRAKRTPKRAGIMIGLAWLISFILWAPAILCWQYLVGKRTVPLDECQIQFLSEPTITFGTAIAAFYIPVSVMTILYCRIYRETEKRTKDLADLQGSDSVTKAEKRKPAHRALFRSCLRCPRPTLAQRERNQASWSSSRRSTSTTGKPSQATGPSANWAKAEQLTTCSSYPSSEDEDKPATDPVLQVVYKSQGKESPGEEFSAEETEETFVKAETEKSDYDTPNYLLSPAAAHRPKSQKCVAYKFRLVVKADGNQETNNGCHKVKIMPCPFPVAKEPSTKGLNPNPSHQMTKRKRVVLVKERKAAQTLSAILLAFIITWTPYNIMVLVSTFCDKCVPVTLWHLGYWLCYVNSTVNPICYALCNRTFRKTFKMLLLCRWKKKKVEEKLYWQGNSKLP
row,SMILES,activation
1,CC1=CC=CN2C1=NC(=O)CC2(C)C(=O)N(CC(=O)NC1CCCC1)c1ccccc1C (stereo not given),0.83% (inactive)
2,O=C(COc1nc2ccccc2nc1N1CCOCC1)NCC(F)(F)F,-2.71% (inactive)
3,CC(C)C(=O)Nc1ccc2c3c(cccc13)CC2,-5.26% (inactive)
4,CC(C)CCN1CCN(Cc2cn[nH]c2C2CCCCC2)CC1CCO (stereo not given),-10.3% (inactive)
5,COc1ccc(C(=O)/C=C/Nc2ccccn2)cc1,78% (active)
6,Cc1ccc(C)c(NC(=O)c2ccc(OC(=O)c3ccco3)cc2)c1,-2.18% (inactive)
7,Cc1occc(=O)c1OCc1c(Cl)cccc1Cl,-4.28% (inactive)
8,CC1(C)OC(=O)C2=C(CC(c3ccccc3)OC2CCc2ccccc2)O1 (stereo not given),-0.45% (inactive)
9,CC(=O)OC(C)C[N+](C)(C)C (stereo not given),99.8% (active)
10,O=C1C(Sc2cccc(F)c2)=C[C@@]2(O)CC[C@@H](O)[C@]1(Sc1cccc(F)c1)[C@H]2O,-1.89% (inactive)
11,Cc1occc1C(=O)NC1CCCN(Cc2ccc(CC(C)C)cc2)C1 (stereo not given),-1.97% (inactive)
12,CC(=O)NC1=NN(C(C)=O)C(C)(c2ccc(C)cc2)S1 (stereo not given),1.09% (inactive)
13,CCC(=C/c1sc2ccc3ccccc3c2[n+]1C)/C=C1\Sc2ccc3ccccc3c2N1C,1.63% (inactive)
14,Cc1ccc(O)c(NC(=S)NC(=O)COc2ccc(Br)cc2)c1,31.2% (active)
15,Cc1ccc(NC(=O)C(C)c2cccc(C(=O)c3ccccc3)c2)cc1 (stereo not given),5.38% (inactive)
16,CCOC(=O)C=Cc1ccc(C(=O)OCC)[nH]1,5.25% (inactive)
17,O=C1C(=O)N(c2ccccc2)c2ccccc21,15.5% (inactive)
18,CN(c1ccccn1)c1ncnc2[nH]ncc12,-0.14% (inactive)
19,COc1ccc(Cl)cc1NC(=O)CCS(=O)(=O)c1cc2c(cc1C)NC(=O)CO2,38% (active)
20,Cc1cccc(C)c1-n1nnnc1C1(C)CCC(=O)N1CCOc1ccccc1 (stereo not given),4.47% (inactive)
21,CC(=O)Oc1ccc(Cn2c(C)c(C(=O)NCc3ccc(C#N)cc3)sc2=O)cc1,47.2% (active)
22,CCCn1c(=O)c2c(C(F)(F)F)cc(-c3cccs3)nc2n(CCC)c1=O,-2.81% (inactive)
23,CCc1ccc(NC(=O)Cn2nnc(C(=O)NCc3ccc4c(c3)OCO4)c2N)cc1,-3.78% (inactive)
24,O=C(NCc1cccc(Cl)c1)C1=CC=CN2CCS(=O)(=O)N=C12,-4.02% (inactive)
25,COc1ccc(S(=O)(=O)N2CCC(C(=O)NCCC(=O)Nc3ccccc3OC)CC2)cc1,-1.33% (inactive)
